Columns and labels:
Assay in all cases: PBM binding z-score (relative to random genomic background probes); higher = stronger binding; sequences stand for … in GC…GCGATTGACAGCGTAGAATGAAGG
[1] = system: RARb homodimer (NR concentration 270 nM)
Outline: (§1)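 Antibodies against each partner of ligand-free nuclear receptor dimers (one per run) detected binding on custom Agilent 4×180K protein-binding microarrays after 1 h incubation. The double-stranded probes had 34-nt variable regions carrying direct-repeat seeds, single-nucleotide variants, half-site ablations and random human genomic background sequences. Binding z-scores, from regression-normalized fluorescence, use the random background probes as reference.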

[2] = system: RARg:RXRa (NR concentration 270 nM, RXRa partner concentration 90 nM)
Outline: as §1

[3] = system: RARg homodimer (NR concentration 270 nM)
Outline: as §1

[4] = system: RXRa DBDmut IVT, anti-RXR (DBD mutation: RXRa K156A/R161A, NR concentration 90 nM)
Outline: as §1

[5] = system: RXRa homodimer (NR concentration 180 nM)
Outline: as §1

[6] = system: THRa:RXRa (NR concentration 90 nM, RXRa partner concentration 90 nM)
Outline: as §1

[7] = system: THRa homodimer (NR concentration 90 nM)
Outline: as §1

[8] = system: VDR:RXRa (NR concentration 270 nM, RXRa partner concentration 90 nM)
Outline: as §1

[9] = system: VDR homodimer (NR concentration 270 nM)
Outline: as §1

Sequence | PBM binding z-score [1] | PBM binding z-score [2] | PBM binding z-score [3] | PBM binding z-score [4] | PBM binding z-score [5] | PBM binding z-score [6] | PBM binding z-score [7] | PBM binding z-score [8] | PBM binding z-score [9]
CAAACTAGGTCAAGGTCAAAGGCGGTTTGTGCCA | 5.02 | 6.14 | 6.63 | 3.02 | 5.77 | 4.38 | 3.55 | 4.87 | 3.92
GCTGCTAGGGCAGGTTGGTCAGCTAACGGGTACG | 0.705 | -0.148 | 0.544 | -0.241 | -0.467 | -0.443 | -0.665 | -0.775 | -0.232
CGTCCAAGGTCAGCAGGTCAGTGACAGCGACGTG | 5.12 | 6.43 | 7.03 | 2.63 | 5.26 | 3.87 | 2.43 | 4.1 | 2.08
AGGCAAAGTTCAGGACGAGGTAACGTAAAGCACG | 3.36 | 4.68 | 5.16 | 2.98 | 3.23 | 3.87 | 1.95 | 2.67 | 2.35
GCTGCTACGTCAACTGATGGTCAGCTAAAGCTCG | -0.272 | -0.163 | -0.441 | -0.129 | -0.367 | -0.498 | -0.948 | -0.617 | -0.701
GCTAGCAGGCCGTTTGGGTCACTCAATGACGGGC | 1.43 | 0.678 | 0.649 | -0.318 | 0.67 | 1.61 | 0.166 | 0.00602 | 0.089
ATAATGAGGTTATACGTAGATCAGGGAAGAAAGT | 1.21 | 2.19 | 1.72 | 2.1 | 2.56 | 2.46 | 0.968 | 1.95 | 1.16
GATACAGGGTCAAGGCTAGAGTACGCGTATTGAT | 3.75 | 5.53 | 5.01 | 2.4 | 5.93 | 3.52 | 1.23 | 4.6 | 2.36
AGAATGAGGTTAAGAGCAGGGAAACAGAATACAT | 0.878 | 2 | 1.27 | 0.729 | 2.46 | 2.19 | 0.347 | 0.967 | 0.0105
ACTATTAGTTGAGACGAGGACAACCGATAGGTTG | 0.638 | 0.27 | 0.902 | 0.0973 | 0.226 | 3.9 | 2.56 | 0.286 | 0.657
CGAACGAGGGCATGAGTCGATAGCAAATGCCGAT | 0.648 | 0.901 | 1.41 | 1.99 | 0.869 | 0.888 | -0.267 | 0.359 | 0.974
ACTAGTTGGTCAGCTGAGGTCACCCACAATTCGG | 4.38 | 4.14 | 4.02 | 1.19 | 3.69 | 4.97 | 5.19 | 4.46 | 3.57
ATACCGAGGTGATCGTGAGGTCGTTGATACTAAC | 1.77 | 2.74 | 0.682 | 0.849 | 1.91 | 3.52 | 2.44 | 3.69 | 2.85
TCAGACAGGTGAAGGTAACTTAGGTACGCAGTCG | 0.872 | 0.797 | 0.756 | 1.19 | 1.14 | 1.86 | 0.691 | 1.02 | 0.508
TCTGCTAGGTCCACGATGGTCAGCTAATCTGCTA | -0.207 | -0.213 | -0.0544 | 0.651 | -0.333 | -0.32 | -0.873 | -0.304 | -0.326
TATATTAGTTGAAGGGCAACCGACGAGTCCGTTT | 1.37 | 0.983 | 1.22 | 0.547 | 0.884 | 0.415 | -0.0239 | 0.939 | 1.91
GCGACTGGGGCTAAGCAGGTTACCATAAGGTTGG | 0.946 | 0.126 | 0.179 | -0.481 | -0.00806 | 1.12 | 0.145 | -0.0992 | -0.2
CCTACTGGGCCATCAGCTCATTGATATCAACGTT | -0.431 | -0.217 | 0.0511 | -0.384 | -0.717 | -0.526 | -0.399 | -0.619 | -0.517
AGAGTGAGGTTATTAAGATCAGGGAATTGCGGTC | 1.42 | 1.12 | 0.991 | 1.56 | 1.82 | 2.12 | 1.33 | 2.49 | 1.97
CCGACTGGGGCATAAGGTTACTATAAGCCAGCCC | 1.38 | 1.37 | 0.813 | -0.277 | 1.04 | 1.59 | 0.819 | 0.306 | 0.0174
CGTAGTTGGTCAGGAGGTCACACACCGGATATGA | 4.25 | 5.01 | 4.39 | 0.895 | 4.57 | 3.46 | 2.18 | 3.86 | 3.08
TCATATAGGTAATACATGTGAAAGTCGGCATCTA | -0.0768 | 0.625 | 0.544 | 1.57 | 1.14 | 0.246 | -0.0874 | 1.07 | 0.128
AGTCAAAGTTCAGGACGAGGTAACGTAGAGCACG | 3.39 | 4.8 | 4.77 | 2.61 | 3.06 | 4.07 | 1.71 | 2.91 | 2.15
CAGCCTAGGTCACGGCCAGTATAGGAGGAACGTT | 3.53 | 5.27 | 5.72 | 1.1 | 4.43 | 3.65 | 1.98 | 2.68 | 0.435
TGTCTAAGTTCAAAGGTAACGTAAGTATCCACAC | 2.69 | 4.48 | 3.63 | 4.28 | 5.62 | 3.44 | 0.485 | 4.6 | 3.83
AGTCAGAGTTCACTAGGTAACGTAAGATTCAGCT | 2.83 | 4.11 | 4.7 | 4.73 | 3.63 | 1.85 | 0.172 | 4.82 | 5.65

Sequence | PBM binding z-score [1] | PBM binding z-score [2] | PBM binding z-score [3] | PBM binding z-score [4] | PBM binding z-score [5] | PBM binding z-score [6] | PBM binding z-score [7] | PBM binding z-score [8] | PBM binding z-score [9]
GATACAGGTTCAAGGCCAGAGTACGCGTATTGAT | 1.44 | 1.82 | 1.3 | 3.5 | 2.13 | 1.55 | 0.144 | 3.41 | 3.82
CAAACTAGGTCAAAGCTCAAAGTCGAGCCAACCA | 2.4 | 4.14 | 4.25 | 1.91 | 3.7 | 2.39 | 0.666 | 1.74 | 0.583
TGTCAAAGTTCAAAGGTAACGTTAGTATCCACAC | 4.11 | 6.39 | 6.13 | 4.32 | 7.81 | 3.18 | -0.0671 | 4.9 | 3.97
CCTATTAGTTGACCATAAGGGCATCCGAAGCTCG | 1.78 | 1.12 | 1.02 | 0.721 | 0.568 | 1.89 | 1.35 | 0.862 | 1.26
ACATGTAGGTTACATCCGGGTCATTCAGGCTATG | 3.01 | 3.84 | 2.29 | 1.4 | 3 | 3.83 | 2.85 | 4.11 | 3.73
GCTAGCAGGCCATTAGGGTCACTCAATGACGGGC | 2.83 | 2.53 | 2.08 | 0.0923 | 2.42 | 3.37 | 2.03 | 4.6 | 1.91
TGAATGAGGTTAAAGATCACGGAACGTGGCGTCG | 0.603 | 2.83 | 1.49 | 0.843 | 5.25 | 2.72 | 0.0245 | 2.22 | 0.625
ATATGTAGGTTACATCCGGGTGATTCAGGCTATG | 0.887 | 1.19 | 1.11 | 0.378 | 1.27 | 2.07 | 0.9 | 0.753 | 0.101
CCGAGTAGGGTATGGGGCATTCAGGCAACGGTGA | 0.595 | -0.153 | -0.189 | -0.938 | 0.102 | 0.159 | 0.0739 | -0.217 | 0.36
ATCTCTAGGTAAAGATAGTTCAGTGGATGCAAAT | 0.847 | 0.4 | 0.785 | -0.122 | 0.17 | 0.667 | 0.0913 | 0.451 | 0.205
TGAATGAGGTTATAAGATCTGGGAACGTTGCAAA | 0.515 | 1.04 | 0.631 | 0.607 | 1.61 | 1.67 | 0.199 | 0.768 | 0.194
CGTCAAAGTTCAAGGTACCGTAACAGAAAGCAGC | 3.94 | 5.07 | 6.14 | 4.56 | 4.33 | 2.06 | 0.154 | 3.76 | 3.09
CCAGACAGGTCAAAGGTAACTCAGTCTGGTACGC | 3.43 | 5.62 | 4.75 | 2.47 | 6.86 | 3.06 | 0.0861 | 3.86 | 0.986
CGAACTAGGTCATTGACAGAACAGTGAATAGTAA | 2.34 | 3.64 | 4.15 | 2.74 | 2.46 | 2.47 | 0.922 | 1.97 | 1.15
CTACCAAAGTGAACAAGGTCGTTGATTACTATTC | 1.32 | 0.65 | 0.529 | 1.69 | 0.996 | 1.94 | 1.24 | 3.07 | 2.22
TAGTCTAGGTCATGCGGGCCAGTATAGTGTCGGC | 3.13 | 3.77 | 4.69 | 0.748 | 3.08 | 3.29 | 1.67 | 2.86 | 0.86
ACAGACAGGTGAGTGAAGGTAACTCAGCTGGACG | 0.005 | 0.297 | 0.64 | -0.506 | 0.428 | 1.51 | -0.394 | -0.401 | -0.355
TTACCAAGGTGAAAGGTAGTTGATGCACGCCTTG | 0.674 | 1.1 | 0.73 | 0.0303 | 1.67 | 1.73 | 0.341 | 0.524 | -0.225
CGAACTAGGTCAAGGACAGTGATTCTCCGCACGC | 3.36 | 3.83 | 4.62 | 1.49 | 2.77 | 3.42 | 2.19 | 1.48 | 0.466
TCATCTAGGTAAAGGTGAAAGTCGAACGATATGA | 1.65 | 1.58 | 1.28 | 0.923 | 2.08 | 1.75 | 0.0366 | 0.95 | 0.215
CCTACTGGGCCAAGGTCATTGGTCAGTCAAAGCA | 3.51 | 3.85 | 3.86 | 0.988 | 3.73 | 3.48 | 2.62 | 3.39 | 3.41
CGAACTAGGTCAAGGACCGTGAATCTCCGCACGC | 2.79 | 3.42 | 4.01 | 1.15 | 2.32 | 2.46 | 0.938 | 0.799 | -0.163
GCGACTGGGGCATCCGCAGGTTACCATAACTTAA | 0.945 | 1.31 | 0.446 | 0.00577 | 0.41 | 1.21 | -0.198 | -0.12 | -0.454
GCGACTGGGGCATCAGCAGGTTACCTTAACTTAA | 0.872 | 0.268 | 0.175 | 0.145 | 0.259 | 1.8 | 2.05 | -0.355 | -0.071
GATACAGGGTCAGCTAGAGGCCAGGGTATGGAAA | 3.59 | 6.74 | 4.95 | 0.978 | 4.38 | 3.08 | 0.844 | 3.14 | 1.01
ATCTCTAGGTAAGAGTCAGTTCAGTGAAGAACGC | 0.813 | 0.338 | 0.332 | 0.262 | 0.0582 | 0.853 | 0.649 | 0.748 | 0.916

From the supplement of paper PMC6555819
